Measured values taken from the supplement of paper PMC6555819.

Legend:
Test in all cases: PBM binding z-score (relative to random genomic background probes); higher = stronger binding; sequences stand for … in GC…GCGATTGACAGCGTAGAATGAAGG
[1] = tested on: PPARg:RXRa DBDmut IVT, anti-RXR (DBD mutation: RXRa K156A/R161A, NR concentration 270 nM, RXRa partner concentration 90 nM)
Outline: (§1)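 Binding z-scores take random background probes as their reference. They come from custom Agilent 4×180K protein-binding microarrays incubated 1 h with ligand-free nuclear receptor dimers, with antibodies against each partner (one per run) detecting binding. Scanned fluorescence was regression-normalized.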

[2] = tested on: PPARg:RXRa IVT, anti-PPARg (NR concentration 270 nM, RXRa partner concentration 90 nM)
Outline: as §1

[3] = tested on: PPARg DBDmut:RXRa IVT, anti-PPARg (DBD mutation: PPARg1 K132A/R137A, NR concentration 270 nM, RXRa partner concentration 90 nM)
Outline: as §1

[4] = tested on: PPARg DBDmut IVT, anti-PPARg (DBD mutation: PPARg1 K132A/R137A, NR concentration 270 nM)
Outline: as §1

[5] = tested on: PPARg homodimer (NR concentration 180 nM)
Outline: as §1

[6] = tested on: PXR:RXRa (NR concentration 270 nM, RXRa partner concentration 90 nM)
Outline: as §1

[7] = tested on: PXR homodimer (NR concentration 270 nM)
Outline: as §1

[8] = tested on: RARa:RXR (NR concentration 270 nM, RXRa partner concentration 90 nM)
Outline: as §1

[9] = tested on: RARa homodimer (NR concentration 270 nM)
Outline: as §1

[10] = tested on: RARb:RXRa (NR concentration 270 nM, RXRa partner concentration 90 nM)
Outline: as §1

| Sequence | PBM binding z-score [1] | PBM binding z-score [2] | PBM binding z-score [3] | PBM binding z-score [4] | PBM binding z-score [5] | PBM binding z-score [6] | PBM binding z-score [7] | PBM binding z-score [8] | PBM binding z-score [9] | PBM binding z-score [10] |
| --- | --- | --- | --- | --- | --- | --- | --- | --- | --- | --- |
| ATATATAGGTTACATCCGGGTCATTCAGGCTATG | 7.41 | 7.26 | 3.67 | 2.9 | 2.67 | 4.12 | 2.95 | 4.05 | 1.77 | 2.51 |
| CCTCGGAGGACAACAGGAGGTCGGAGCTGCCAGA | -0.0819 | -0.232 | -0.343 | -1.52 | -0.189 | 0.00803 | -0.239 | 0.109 | 0.111 | 1.55 |
| ACTGTTAGTTGAGACGAGGGCAACCGATAGGTTG | -0.176 | 0.773 | 0.909 | 0.848 | 0.542 | 1.2 | 0.0894 | 0.667 | 0.756 | 1.21 |
| ACAGACAGCTGAGTGAAGGTAACTCAGCTGGACG | -0.835 | -0.364 | -0.856 | -0.718 | -1.12 | -0.593 | -0.603 | -0.513 | -0.693 | -0.274 |
| TCTTGTAGATCAACAGGAGTTTAAGAAAGATCGA | 1.57 | 0.487 | 0.0985 | 0.197 | -0.389 | 0.514 | -0.0735 | 0.201 | -0.584 | 0.0376 |
| CGTCCAAGGTCAGCAGGTCTGTGAAAGCGACGTG | 2.57 | 2.56 | 0.914 | -0.164 | 2.67 | 2.58 | 0.407 | 3.61 | 0.46 | 4.85 |
| CCTAACGGGTCACTGACAGGTTATAGCATTTGGA | 2.22 | 2.71 | -0.265 | -0.262 | 2.61 | 3.02 | 0.336 | 4.05 | 1.31 | 3.48 |
| TTACCAAGGTGAAAGGTCCTTGATGCACGCCTTG | 2.49 | 4.34 | -0.24 | 0.133 | 0.166 | 1.1 | -0.666 | 2.31 | -0.838 | 1.93 |
| AGATTGAGGTTATTAAGATCAGGGAATTGCGGTC | 2.3 | 2.34 | 0.654 | 0.969 | 1.25 | 1.32 | 0.669 | 1.33 | 0.972 | 1.41 |
| CCTTACGGGTCACTGACAGGATATAGCATTTGGA | 3.33 | 3.54 | 1.02 | 0.966 | 2.23 | 3.03 | 0.183 | 3.85 | 1.33 | 3.95 |
| GCGACTGGGGCATCGGCAGGTTACCATAACTTAA | 3.7 | 3.26 | -0.659 | -0.662 | 0.364 | 0.0639 | -0.275 | 0.387 | -0.205 | 0.954 |
| TCTAGTTGTTCAAAGGTCACACACTCGAAATGCG | 2.71 | 4.64 | 1.27 | 1.68 | 4.16 | 5.49 | 1.93 | 5.89 | 4.19 | 5 |
| TCTGCTAGGTCAGTTGGTTAGCTAACGAGCTGCC | 2.45 | 2.82 | -0.493 | -0.0218 | -0.654 | 0.251 | -0.819 | 0.432 | -1.34 | 3.29 |
| TCCCGGAGGACACGAAGGTCAGAGCTTTCCAGAG | 0.961 | 0.734 | -0.541 | -1.41 | 1.3 | 1.73 | 0.166 | 1.95 | -0.433 | 3.44 |
| CCTCGGAGGACAGAAGGACAGAGCTGTCCGCTTT | -0.418 | -0.913 | -0.956 | -1.82 | -0.605 | -0.689 | -0.621 | -0.66 | -0.614 | 0.716 |
| ATAGAAAGGTCGACGAGGTGAGTATACACCGTTT | 0.284 | 1.82 | 1.11 | 0.417 | 1.76 | 2.87 | 0.566 | 3.6 | 0.784 | 3.72 |
| GCTGCTAGGTCAACTGATGGTCAGCTCAAGCTCG | 4.88 | 3.98 | -0.00259 | -0.768 | 2.12 | 1.66 | -0.637 | 2.9 | -0.413 | 4.23 |
| ATTGAAAGGTCGAAGGTGAGTATACCCACCCGAA | 0.108 | 2.82 | 1.09 | 0.602 | 2.51 | 3.15 | 0.394 | 4.57 | 0.818 | 3.83 |
| CGGCCAAGGTCAATGCTAGGTCAGTGAAAGCATT | 3.06 | 3.69 | -0.404 | -1.18 | 4.15 | 4.73 | 0.802 | 5.67 | 0.406 | 5.24 |
